From a collection of fitness landscapes (doi:10.1126/science.1257360)
Over roughly 140,000 sequences, “enrichment ratio after two sorts for PhoP signalling” has its median near 0; the highest 2% begin near 11. This excerpt belongs to a sample that is enriched for the highest values.

B1: PhoQ; a variant is named by its letters at X, in order, P23837 (parent)
chain: MKKLLRLFFPLSLRVRFLLATAAVVLVLSLAYGMVALIGYSVSFDKTTFRLLRGESNLFYTLAKWENNKLHVELPENIDKQSPTMTLIYDENGQLLWAQRDVPWLMKMIQPDWLKSNGFHEIEADVNDTSLLLSGDHSIQQQLQEVREDDDDAEMTHSVAVNVYPATSRMPKLTIVVVDTIPVELKSSYMVWSWFIYVLSANLLLVIPLLWVAAWWSLRPIEALAKEVRELEEHNRELLNPATTRELTSLVRNLNRLLKSERERYDKYRTTLTDLTHSLKTPLXXLQXXLRSLRSEKMSVSDAEPVMLEQISRISQQIGYYLHRASMRGGTLLSRELHPVAPLLDNLTSALNKVYQRKGVNISLDISPEISFVGEQNDFVEVMGNVLDNACKYCLEFVEISARQTDEHLYIVVEDDGPGIPLSKREVIFDRGQRVDTLRPGQGVGLAVAREITEQYEGKIVAGESMLGGARMEVIFGRQHSAPKDE

Variants of: B1
Test: enrichment ratio after two sorts for PhoP signalling (ratio (wild type AVST 3.29)); higher = more functional
Conditions: with PhoP (E. coli)

| Variant | enrichment ratio |
| --- | --- |
| DHKR | ≤ 0.25 |
| LPWC | ≤ 0.25 |
| DVVV | ≤ 0.25 |
| VKNA | ≤ 0.25 |
| RHPV | ≤ 0.25 |
| YEDC | ≤ 0.25 |
| TEAN | 29.6 |
| QEAN | 2.7 |
| MFAN | ≤ 0.25 |
| TEIN | 5.99 |
| MEIN | 11.2 |
| MEAN | 32.4 |
| MDLT | ≤ 0.25 |
| MDNT | ≤ 0.25 |
| MKAN | ≤ 0.25 |
| MDIN | ≤ 0.25 |
| NEIN | ≤ 0.25 |
| MDAT | 25.1 |
| IEYH | ≤ 0.25 |
| FRYS | ≤ 0.25 |
| FLVW | ≤ 0.25 |
| QNFD | ≤ 0.25 |
| KLAV | ≤ 0.25 |
| GGAV | 23.8 |
| KLKV | ≤ 0.25 |

| Variant | enrichment ratio |
| --- | --- |
| GTAV | ≤ 0.25 |
| TGAV | 17.1 |
| NGAV | ≤ 0.25 |
| TLKV | 48.4 |
| RGAV | ≤ 0.25 |
| LLKV | ≤ 0.25 |
| SLAV | 9.05 |
| NIAV | ≤ 0.25 |
| TLAV | 11.9 |
| FLFA | 0.339 |
| HVFA | ≤ 0.25 |
| EHCF | ≤ 0.25 |
| TDAV | 11.6 |
| ADAV | 5.88 |
| FDAV | ≤ 0.25 |
| ERLI | ≤ 0.25 |
| VDMS | ≤ 0.25 |
| SLSS | 6.86 |
| SDSS | 0.569 |
| SPSS | ≤ 0.25 |
| SRSS | ≤ 0.25 |
| SQSS | 11.6 |
| KYSS | ≤ 0.25 |
| TLSS | 12 |
| SESS | 13.9 |

| Variant | enrichment ratio |
| --- | --- |
| NVSS | ≤ 0.25 |
| TVSS | 11.6 |
| VLSS | 0.29 |
| PLSS | ≤ 0.25 |
| RKAE | ≤ 0.25 |
| AYPP | ≤ 0.25 |
| PNHN | ≤ 0.25 |
| VSWN | ≤ 0.25 |
| ESGC | ≤ 0.25 |
| QYRN | ≤ 0.25 |
| EVDI | ≤ 0.25 |
| PGYQ | ≤ 0.25 |
| TSSS | 14 |
| KQSS | ≤ 0.25 |
| YTSS | ≤ 0.25 |
| KSSS | ≤ 0.25 |
| TTSS | 15.9 |
| FSSS | ≤ 0.25 |
| HVKP | ≤ 0.25 |
| MNYD | ≤ 0.25 |
| VKMD | ≤ 0.25 |
| ISKH | ≤ 0.25 |
| KHQI | ≤ 0.25 |
| HSYE | ≤ 0.25 |
| AEVA | ≤ 0.25 |

| Variant | enrichment ratio |
| --- | --- |
| AETH | 0.824 |
| AESQ | 4.68 |
| AEVI | 17.5 |
| AEVS | 16.2 |
| AEVK | ≤ 0.25 |
| AEKC | ≤ 0.25 |
| AENK | ≤ 0.25 |
| AEVE | 7.98 |
| AETC | 36.7 |
| AESS | 16.3 |
| AEVY | 6.64 |
| QGNI | ≤ 0.25 |
| WYRH | ≤ 0.25 |
| EKKS | ≤ 0.25 |
| RHGF | ≤ 0.25 |
| REAM | ≤ 0.25 |
| PMYC | ≤ 0.25 |
| VLES | ≤ 0.25 |
| QQHF | ≤ 0.25 |
| GTWR | ≤ 0.25 |
| KCDP | ≤ 0.25 |
| VWMG | ≤ 0.25 |
| AEVC | 14.6 |
| QEVF | ≤ 0.25 |
| AETD | ≤ 0.25 |

| Variant | enrichment ratio |
| --- | --- |
| NEVL | ≤ 0.25 |
| MEVL | 11.6 |
| AIVF | 2.34 |
| MAVL | 2.43 |
| AEVF | 14.3 |
| AETA | 5.73 |
| AEVG | 6.84 |
| AETI | 16.8 |
| ERYW | ≤ 0.25 |
| TEFV | 8.47 |
| FYGK | ≤ 0.25 |
| FRYA | ≤ 0.25 |
| WKER | ≤ 0.25 |
| FREH | ≤ 0.25 |
| EDQF | ≤ 0.25 |
| PKWA | ≤ 0.25 |
| MNPT | ≤ 0.25 |
| WRCA | ≤ 0.25 |
| GWPN | ≤ 0.25 |
| AETS | 20.8 |
| AETV | 22.9 |
| AETE | 8.78 |
| AEVM | 46.8 |
| AESK | ≤ 0.25 |
| AEDV | ≤ 0.25 |

| Variant | enrichment ratio |
| --- | --- |
| AETF | 9.37 |
| AETM | ≤ 0.25 |
| AEGM | ≤ 0.25 |
| AERM | ≤ 0.25 |
| AESF | 14.8 |
| AEHF | ≤ 0.25 |
| RWWL | ≤ 0.25 |
| RSVA | ≤ 0.25 |
| ECQN | ≤ 0.25 |
| VEAF | ≤ 0.25 |
| AEVL | 17.5 |
| AETQ | ≤ 0.25 |
| AESC | 32.1 |
| AETW | 11.3 |
| AEKS | ≤ 0.25 |
| AEQC | 16 |
| AEEL | ≤ 0.25 |
| AEPC | ≤ 0.25 |
| AQQC | ≤ 0.25 |
| AERL | ≤ 0.25 |
| AEFW | ≤ 0.25 |
| AKQC | ≤ 0.25 |
| YVCN | ≤ 0.25 |
| DGHV | ≤ 0.25 |
| VIEF | ≤ 0.25 |

| Variant | enrichment ratio |
| --- | --- |
| WKPN | ≤ 0.25 |
| EKAV | ≤ 0.25 |
| STCI | 12.3 |
| STCA | 7.48 |
| STCE | 13.1 |
| SRPM | ≤ 0.25 |
| STCK | 12.3 |
| STPM | 15.9 |
| STHE | ≤ 0.25 |
| STCS | 10.8 |
| YTCE | ≤ 0.25 |
| YTCK | ≤ 0.25 |
| SRCK | ≤ 0.25 |
| SPPM | ≤ 0.25 |
| TPLS | ≤ 0.25 |
| QDRE | ≤ 0.25 |
| ICDP | ≤ 0.25 |
| QAMT | ≤ 0.25 |
| QYWL | ≤ 0.25 |
| FCIR | ≤ 0.25 |
| RNQK | ≤ 0.25 |
| LNAP | ≤ 0.25 |
| THWI | ≤ 0.25 |
| YKPH | ≤ 0.25 |
| VKLF | ≤ 0.25 |

| Variant | enrichment ratio |
| --- | --- |
| AGWK | ≤ 0.25 |
| TEMH | 134 |
| GMCH | 16.1 |
| HECF | ≤ 0.25 |
| HRMH | ≤ 0.25 |
| HECH | 12.7 |
| TCCH | 7.95 |
| VFCH | ≤ 0.25 |
| NRMH | ≤ 0.25 |
| VECH | 24.1 |
| GMMH | ≤ 0.25 |
| HECI | 6.73 |
| GNCH | 3.45 |
| GFPY | ≤ 0.25 |
| DYYD | ≤ 0.25 |
| EPTC | ≤ 0.25 |
| QQYH | ≤ 0.25 |
| QHTA | ≤ 0.25 |
| ETDE | ≤ 0.25 |
| QECH | ≤ 0.25 |
| TECH | 27.7 |
| MECH | 56.6 |
| NECH | 18 |
| HPCH | ≤ 0.25 |
| DMCH | ≤ 0.25 |

| Variant | enrichment ratio |
| --- | --- |
| MFCH | ≤ 0.25 |
| YWCH | ≤ 0.25 |
| HVCH | ≤ 0.25 |
| FIVW | ≤ 0.25 |
| MRRQ | ≤ 0.25 |
| KFHY | ≤ 0.25 |
| FGDH | ≤ 0.25 |
| EQSM | ≤ 0.25 |
| YMLV | 0.756 |
| NWGV | ≤ 0.25 |
| AFIT | ≤ 0.25 |
| IIPL | ≤ 0.25 |
| GIWM | ≤ 0.25 |
| GIGW | 16 |
| GIGM | 36.1 |
| GNGW | ≤ 0.25 |
| GIHW | ≤ 0.25 |
| GNAH | ≤ 0.25 |
| GIAH | 22.5 |
| GIYM | ≤ 0.25 |
| GIMM | 17.3 |
| GITM | 10.3 |
| GNMM | 0.333 |
| GITH | ≤ 0.25 |
| RCKT | ≤ 0.25 |

| Variant | enrichment ratio |
| --- | --- |
| KSCR | ≤ 0.25 |
| YPKK | ≤ 0.25 |
| TDMP | ≤ 0.25 |
| PKYN | ≤ 0.25 |
| IVYH | ≤ 0.25 |
| QMPA | ≤ 0.25 |
| LKRS | ≤ 0.25 |
| KQPM | ≤ 0.25 |
| RNQP | ≤ 0.25 |
| WSPR | ≤ 0.25 |
| NEWG | ≤ 0.25 |
| IPQP | ≤ 0.25 |
| MNPP | ≤ 0.25 |
| CSHW | ≤ 0.25 |
| PKLP | 0.31 |
| FDCK | ≤ 0.25 |
| KLPV | ≤ 0.25 |
| GILT | 3.61 |
| GISA | 13 |
| GIHF | ≤ 0.25 |
| GNTF | ≤ 0.25 |
| GIGG | ≤ 0.25 |
| GNSA | 2.7 |
| GISR | ≤ 0.25 |
| GITF | 18.4 |

| Variant | enrichment ratio |
| --- | --- |
| GIMQ | 11.4 |
| GIMT | 12.6 |
| GNMT | ≤ 0.25 |
| GIGQ | ≤ 0.25 |
| WKTM | ≤ 0.25 |
| RKLH | ≤ 0.25 |
| GFLH | ≤ 0.25 |
| TNCW | ≤ 0.25 |
| LAHQ | ≤ 0.25 |
| MIEG | ≤ 0.25 |
| RYNY | ≤ 0.25 |
| GIVV | 11.3 |
| GTMC | ≤ 0.25 |
| GYLR | ≤ 0.25 |
| GILR | 12.2 |
| WIVV | ≤ 0.25 |
| GNAW | ≤ 0.25 |
| GIAW | 21.6 |
| GIMC | 17.3 |
| GITD | ≤ 0.25 |
| GNMC | ≤ 0.25 |
| GNLR | ≤ 0.25 |
| GNVV | 5.22 |
| MDVY | ≤ 0.25 |
| LSLS | ≤ 0.25 |

| Variant | enrichment ratio |
| --- | --- |
| IAET | ≤ 0.25 |
| ECYK | ≤ 0.25 |
| KLTV | ≤ 0.25 |
| LQYA | ≤ 0.25 |
| LGNN | ≤ 0.25 |
| QGIH | ≤ 0.25 |
| EKVT | ≤ 0.25 |
| YIEP | ≤ 0.25 |
| HLIK | ≤ 0.25 |
| GITG | 2.48 |
| GNAG | 0.269 |
| GNSS | 5.64 |
| GISS | 13.5 |
| GILG | 12.3 |
| GITI | 5.68 |
| GNTK | ≤ 0.25 |
| GITK | 16 |
| GIAG | 15.6 |
| GISK | 4.87 |
| GIMG | 8.1 |
| GNLG | 5.07 |
| RNAN | ≤ 0.25 |
| KNTS | ≤ 0.25 |
| TMDQ | ≤ 0.25 |
| AWAD | ≤ 0.25 |

| Variant | enrichment ratio |
| --- | --- |
| RVNY | ≤ 0.25 |
| YHMP | ≤ 0.25 |
| AFVI | ≤ 0.25 |
| SYPA | ≤ 0.25 |
| GIYI | 0.548 |
| GNAS | 4.84 |
| GNSM | 10.6 |
| GIAT | ≤ 0.25 |
| GIAS | 14.2 |
| GILQ | 17.5 |
| GIWI | ≤ 0.25 |
| GISF | 8.06 |
| GITA | 7.39 |
| GILA | 11.3 |
| GISM | 18.4 |
| GNLQ | 5.83 |
